Shown are actives, neighbours in structure and some others; about 3.5% of the full set was active somewhere.
GPR151 ag: activates the human receptor GPR151; Q8TDV0; AID 1508602; activation, % at 11.2 µM; actives 1% (n = 650,000); PathHunter beta-arrestin GPR151 cells, luminescence; in the data active = activation above about 4.9%;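 also: 0% = median of compound wells and 100% = cells with positive control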
Target sequence (Q8TDV0 whole entry, looked up): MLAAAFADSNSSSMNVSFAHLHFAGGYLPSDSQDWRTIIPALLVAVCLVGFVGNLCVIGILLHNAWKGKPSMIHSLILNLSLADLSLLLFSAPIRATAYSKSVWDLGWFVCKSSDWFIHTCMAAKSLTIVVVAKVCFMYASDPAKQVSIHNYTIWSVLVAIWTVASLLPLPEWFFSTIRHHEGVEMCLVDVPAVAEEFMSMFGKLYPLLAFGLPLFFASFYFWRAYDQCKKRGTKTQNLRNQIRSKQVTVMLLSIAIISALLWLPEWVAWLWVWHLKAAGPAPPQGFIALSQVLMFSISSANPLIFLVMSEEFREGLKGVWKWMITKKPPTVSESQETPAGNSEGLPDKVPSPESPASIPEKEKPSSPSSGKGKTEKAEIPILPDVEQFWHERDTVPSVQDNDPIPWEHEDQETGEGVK
MITF inh: human MITF inhibition, primary screen. O75030. AID 1259374. inhibition, % at 2.6 µM. AlphaScreen MITF homodimerization, bead proximity signal. actives 0.91% (n = 650,000); in the data active = inhibition above about 50%;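 also: 0% = vehicle wells with protein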
FBW7 act: human FBW7 E3 ligase activation, primary screen | AID 1259310 | actives 0.13% (n = 650,000) | Q969H0 | normalized activity (activation), % at 26.1 µM | AlphaScreen FBW7–phospho-cyclin E peptide binding, activator screen; in the data active = normalized activity above about 1.9%;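 also: purified mutant Fbw7 with reduced substrate affinity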
TEAD-YAP inh: TEAD-YAP interaction inhibition. HEK-TIYL cells, TEAD-Gal4/YAP UAS-luciferase luminescence. inhibition, % at 9.12 µM. actives 1.4% (n = 640,000). AID 1259422; in the data active = inhibition above about 32%;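 also: 0% = median of test compound wells and 100% = reference inhibitor wells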
MITF inh conf: human MITF inhibition, confirmation; AID 1259372; actives 16% (n = 4,700); shares compounds with MITF inh; AlphaScreen MITF homodimerization, biotin/His-MITF beads; inhibition, % at 2.6 µM;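 active = inhibition above a cutoff derived from the DMSO control wells, cut at about 28% in these data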;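 also: 0% = MITF dimer wells with DMSO only; inhibitors lower the bead chemiluminescence by keeping MITF from dimerizing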
AS interf ctr: optically interferes with AlphaScreen signal. shares compounds with MITF inh. LysRS AlphaScreen counterscreen, signal interference, triplicate. inhibition, % at 2.6 µM. actives 7.6% (n = 4,700). AID 1259376;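 active = inhibition above a cutoff derived from the DMSO control wells, cut at about 30% in these data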
* marks the source's active call; other numbers are inactive results; nt = not tested or not shown.

SMILES | GPR151 ag | MITF inh | FBW7 act | TEAD-YAP inh | MITF inh conf | AS interf ctr
O=C(CSC1=NC(=O)C(Cc2ccccc2)C(=O)N1)Nc1ccccc1 (centres undefined) | -1 | -1 | 0 | 4 | nt | nt
COc1ccc(N2C(=O)NC(=O)/C(=C\c3ccc(C)s3)C2=O)cc1 | 4 | 9 | 0 | 3 | nt | nt
c1ccc(C2CCC(N3CCN(Cc4ccccn4)CC3)CC2)cc1 (centres undefined) | -2 | 68* | 0 | -1 | 9 | 12
O=C(C1CCNCC1)N1CCc2ccccc2C1 | 0 | 60* | 0 | -8 | 4 | 12
CCOc1ccc(CN2CCN(S(C)(=O)=O)CC2)cc1 | 0 | 66* | 0 | 5 | -5 | -2
COc1cccc(OC)c1C(=O)N1CCN(Cc2cccc(Br)c2)CC1 | -1 | 64* | 0 | 0 | -3 | -7
CCCCn1c(SCC(=O)Nc2ccccc2OC)nc2ccsc2c1=O | -1 | 58* | 0 | 2 | -1 | 1
COc1ccccc1C(=O)Nc1ccc2nc(N3CCN(c4ncccn4)CC3)cc(C)c2c1 | 0 | -7 | 0 | 25 | nt | nt
O=C(C1=C(O)C(=O)N(c2nccs2)C1c1cccs1)c1cccs1 (centres undefined) | -1 | 33 | 0 | -4 | nt | nt
Cc1cc(Cl)c(OCCOCCN2CCOCC2)c(Br)c1 | 0 | 72* | 0 | -10 | -11 | -7
O=C1N=C(N2CCOCC2)S/C1=C\c1ccco1 | -1 | 5 | 0 | -1 | nt | nt
CC1=CC(C)(C)Nc2ccc(OC(=O)c3ccc(Cl)cc3Cl)cc21 | -1 | 4 | 0 | -26 | nt | nt
Cc1cccn2cc(CN3CCCc4ccccc43)nc12 | 2 | 55* | 0 | 5 | 7 | 18
CC(=O)Oc1cc(C(=O)Nc2ccc(F)cc2)cc(C(=O)Nc2ccc(F)cc2)c1 | 0 | 15 | 0 | 18 | nt | nt
O=C(CNC(=O)c1ccc(Cl)cc1Cl)NCCCN1CCCC1=O | 0 | -3 | 0 | 3 | nt | nt
COc1ccc(CN2CCN(Cc3ccccc3Br)CC2)c(OC)c1OC | -1 | 81* | 0 | -6 | 18 | 8
O=C(CN1CCN(C2CCCCC2)CC1)Nc1ccc(C(=O)N2CCOCC2)cc1 | -1 | 56* | 1 | -1 | 10 | 13
CC(C)c1ccc(-c2nnn(CC(N)=O)n2)cc1 | -1 | 10 | 0 | -2 | nt | nt
O=C(NCc1ccc2c(c1)OCO2)C1CCN(Cc2nc3ccccc3[nH]2)CC1 | 0 | 63* | 0 | -7 | 7 | 10
Cc1ccccc1OCC(O)CN1CCN(CC(O)COc2ccccc2C)C(C)C1 (centres undefined) | -1 | 55* | 0 | 3 | -6 | -5
O=C1CCCN1CCn1cnc2c(Nc3ccc4c(c3)OCO4)nc(N3CCN(c4ccccn4)CC3)nc21 | -1 | 76* | 0 | 19 | 4 | 10
CCOC(=O)c1ccc(SCC2CCCO2)c([N+](=O)[O-])c1 (centres undefined) | 2 | 4 | 0 | -62 | nt | nt
c1cc2c(cc1CN1CCN(C3CCCCCC3)CC1)OCO2 | 0 | 65* | 1 | 1 | -2 | 4
O=C1CSc2ccc(S(=O)(=O)N3CCCC3)cc2N1 | 0 | 116* | 0 | 2 | 10 | 9
CCOC(=O)c1ccc(N2N=C(C)/C(=C/c3ccc(C)o3)C2=O)cc1 | -1 | 6 | 0 | -2 | nt | nt
SMILES | GPR151 ag | MITF inh | FBW7 act | TEAD-YAP inh | MITF inh conf | AS interf ctr
COc1ccc(Nc2nc(N3CCCC3)nc(N3CCCC3)n2)cc1Cl | 2 | 4 | 0 | -5 | nt | nt
CCN(CC)CCCNC(=O)c1[nH]c(C)c(C(=O)NC2CCCCC2)c1C | -1 | 90* | 0 | 5 | 16 | 12
Cc1ccc(N2C(=O)c3cccc4c(N5CCCCC5)ccc(c34)C2=O)c2cccnc12 | 2 | 4 | 0 | 6 | nt | nt
COc1ccc(N=C2SC(CC(=O)Nc3ccccc3)C(=O)N2CCN(C)C)cc1 (centres undefined) | 0 | 18 | 0 | 3 | nt | nt
CC(=O)N(/C=C1\Sc2ccccc2C1=O)c1ccc(I)cc1 | 0 | -8 | 0 | -11 | nt | nt
Cc1cc(OCCOCCN2CCOCC2)cc(C(C)C)c1 | -3 | 65* | 1 | 2 | 11 | 11
CCCCC[C@H](O)/C=C/[C@@H]1[C@@H](C/C=C\CCCC(=O)NCCCCCNC(=O)CCCCC2SC[C@@H]3NC(=O)N[C@H]23)[C@@H](O)C[C@H]1O (some centres undefined) | -1 | 124* | nt | nt | 123* | 101*
O=C(c1ccco1)N(C1CC1)C1CCN(Cc2ccccc2)CC1 | -1 | -4 | 0 | -3 | nt | nt
